Assay results published in PubChem BioAssay AID1851 (National Center for Advancing Translational Sciences (NCATS), 2009).
Screen size: about 16,000 compounds; about 5,100 (32%) were called active. About 25% were inconclusive and are not listed. Calls come from the whole dose curve; as a rule, active = well fitted curve in the direction sought with a large enough effect; inconclusive = small, poorly fitted or top-dose-only effect, or effect the other way; inactive = no such curve, though single readings can be large or run the other way. This is one part of the list.
% is set by controls: 0 for no effect and ±100 for the full control effect.

The compounds below were run against Cytochrome P450 3A4 (Homo sapiens) (UniProt P08684) (assay: Cytochrome panel assay with activity outcomes). Conditions: recombinant CYP, pro-luciferin dealkylation, luminescence, p450-cyp3a4; series mostly up to 57.1 µM.
Chain of Cytochrome P450 3A4 (Homo sapiens) (P08684 whole entry, looked up): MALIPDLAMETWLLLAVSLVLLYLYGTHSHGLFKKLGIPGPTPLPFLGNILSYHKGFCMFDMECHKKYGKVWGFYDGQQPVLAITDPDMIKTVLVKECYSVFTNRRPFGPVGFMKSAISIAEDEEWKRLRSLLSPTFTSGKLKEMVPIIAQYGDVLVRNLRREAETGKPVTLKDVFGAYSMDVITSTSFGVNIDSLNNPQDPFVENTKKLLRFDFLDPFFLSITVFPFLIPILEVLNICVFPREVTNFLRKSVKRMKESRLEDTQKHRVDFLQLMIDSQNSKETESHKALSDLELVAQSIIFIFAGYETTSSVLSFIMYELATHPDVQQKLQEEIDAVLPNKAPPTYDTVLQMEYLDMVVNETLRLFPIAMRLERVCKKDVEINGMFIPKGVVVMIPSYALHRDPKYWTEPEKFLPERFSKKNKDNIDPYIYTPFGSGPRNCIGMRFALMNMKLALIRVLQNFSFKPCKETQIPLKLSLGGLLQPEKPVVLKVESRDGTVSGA
`O=C(Nc1ccccc1)c1cc(-n2cnnc2)ccc1Cl` was tested, and the AC50 was “inactive”.
With `Clc1ccccc1-c1nc(N/N=C/c2cccnc2)c2ccccc2n1` the AC50 was 1.41 µM (active).
In the case of `FC(F)(F)c1ccccc1-c1nc(NCCN2CCOCC2)c2ccccc2n1`, the AC50 is reported as 7.94 µM (active).
For `O=C(O)C1C2C=CC3(CN(Cc4ccccn4)C(=O)C13)O2` (stereo not drawn), the AC50 was “inactive”.
For `COc1ccc(C(=O)N/C(=C/c2cccs2)C(=O)NCCCn2ccnc2)cc1OC`, the AC50 was 1.58 µM (active).
With `O=C(Nc1cccnc1)c1ccc(COc2cc(Cl)ccc2Cl)o1` the AC50 was 4.47 µM (active).
With `CCC(C)(C)N=C(NC#N)Nc1cccnc1` the AC50 was 5.01 µM (active).
With `COc1cccc(C=NC=Nc2cccc(OC)c2)c1` the AC50 was 20 µM (active).
With `COc1ncc2nc(-c3cccs3)c(=O)n(CCC#N)c2n1` the AC50 was 10 µM (active).
With `O=C1c2ccccc2C(=O)N1CCCSc1ccccc1` the activity, negative = inhibition was -16.6% [at 11.4 µM] (inactive).
With `COC(=O)C1(Cc2ccccc2)C=C2C(=C(C(C)C)C(=O)C2C)CN1` (stereo not drawn) the AC50 was 7.94 µM (active).
`CC(CP(=O)(O)O)NC(=O)Cc1ccccc1` (stereo not drawn) was tested, and the AC50 was “inactive”.
With `Cc1c(NC(=S)N/N=C/c2ccc(O)cc2)c(=O)n(-c2ccccc2)n1C` the AC50 was “inactive”.
`CCC/C=C(\CCC)C(NP(=O)(c1ccccc1)c1ccccc1)c1ccc(C(F)(F)F)cc1` (stereo not drawn) was tested, and the AC50 was 3.16 µM (active).
`Cc1ccc(C2CC2C(=O)NN)cc1` (stereo not drawn) was tested, and the AC50 was 7.94 µM (active).
In the case of `Cc1noc(NS(=O)(=O)c2ccc(N)cc2)c1C`, the AC50 is reported as “inactive”.
With `CC(C)(C)C(=O)NNC(=O)CCCOc1ccc(Cl)cc1Cl` the AC50 was “inactive”.
With `CCOC(=O)c1c(NC(=O)Cn2cc([N+](=O)[O-])cn2)sc2c1CCC2` the AC50 was 10 µM (active).
With `COc1ccc(N2CCN(C(CNC(=O)C3CCCCC3)c3cccnc3)CC2)cc1` (stereo not drawn) the AC50 was 4.47 µM (active).
`Cn1c(CCC(=O)Nc2ccc(N3CCOCC3)cc2)nc(=O)c2ccccc21` was tested, and the activity, negative = inhibition was -13.8% [at 11.4 µM] (inactive).
`CC1=CC(=O)C=CC1(C)C(Cl)(Cl)Cl` (stereo not drawn) was tested, and the activity, negative = inhibition was 2.38% [at 2.29 µM] (inactive).
For `COc1cc(CC(=O)O)ccc1O`, the AC50 was “inactive”.
With `CCOC(=O)N/N=C1/C[C@@H](O)[C@@H](O)[C@@H]2[C@@H]3C(=O)N(c4cccc(Oc5ccccc5)c4)C(=O)[C@H]3CC[C@@H]12` the activity, negative = inhibition was -28.7% [at 11.4 µM] (inactive).
In the case of `O=C(O)[C@@H](O)c1ccc(F)cc1`, the activity, negative = inhibition is reported as -5.47% [at 11.4 µM] (inactive).
For `CN1CCN(c2nc3c(c(=O)n(C)c(=O)n3C)n2C)CC1`, the activity, negative = inhibition was 0.305% [at 11.4 µM] (inactive).
With `COC(=O)Cn1cc(/C=N/NC(=O)c2ccc(C#N)cc2F)c2ccccc21` the activity, negative = inhibition was -10.5% [at 2.29 µM] (inactive).
In the case of `CCN1C(=O)[C@H]2[C@H]3[C@H](O)[C@H](O)C/C(=N/OC[C@@H](O)[C@H]4O[C@H]5OC(C)(C)O[C@H]5[C@@H]4O)[C@@H]3CC[C@@H]2C1=O`, the activity, negative = inhibition is reported as -16.2% [at 11.4 µM] (inactive).
For `O=C(CSCc1c(F)cccc1Cl)NCC1CCCO1` (stereo not drawn), the AC50 was “inactive”.
`CCOC(=O)c1c(C(C)(C)C)oc2ccc(O)cc12` was tested, and the AC50 was “inactive”.
With `Cc1cn(CC[C@H](N)C(=O)O)c(=O)[nH]c1=O` the activity, negative = inhibition was -9% [at 11.4 µM] (inactive).
`CN(C)CCOC(=O)[C@@H](c1ccccc1)C1(O)CCCC1` was tested, and the AC50 was “inactive”.
`Cc1ccc(S(=O)(=O)N[C@H](CN)C(=O)O)cc1` was tested, and the activity, negative = inhibition was -20.1% [at 11.4 µM] (inactive).
In the case of `CC1CCN(CC[C@H]2CCCN2S(=O)(=O)c2cccc(O)c2)CC1`, the AC50 is reported as “inactive”.
`Cc1ccc(C(c2nnnn2C2CCCC2)N2CCN3CCCC3C2)cc1` (stereo not drawn) was tested, and the AC50 was 14.1 µM (active).
With `CCOC(=O)c1ccccc1NC(=O)/C(C)=C/C(=O)O` the AC50 was “inactive”.
For `CCCCC(=O)NC(Nc1cc(C)ccn1)(C(=O)OCC)C(F)(F)F` (stereo not drawn), the AC50 was 7.08 µM (active).
For `CCOC(=O)C1CCCN(C(=O)c2cc3nc(-c4ccc5c(c4)OCO5)cc(C(F)(F)F)n3n2)C1` (stereo not drawn), the AC50 was 3.98 µM (active).
With `CCOC(=O)c1c(NC(=O)CCc2ccc(CC)o2)sc(C)c1C` the AC50 was 12.6 µM (active).
`Cc1cnc(CNc2ccnc(-c3cccc(NS(C)(=O)=O)c3)n2)cn1` was tested, and the AC50 was 15.8 µM (active).
With `NC1=N[C@H](c2ccc(Cl)cc2)N(c2ccc(S(=O)(=O)Nc3ncccn3)cc2)C(N)=N1` the activity, negative = inhibition was 6.25% [at 11.4 µM] (inactive).
For `N=C(c1ccc2ccccc2c1)c1ccccc1Cc1ccccc1`, the activity, negative = inhibition was -11.9% [at 11.4 µM] (inactive).
With `O=c1nc(N2CCCCCC2)nc(N2CCCCCC2)[nH]1` the AC50 was “inactive”.
In the case of `N#Cc1cccc(-c2cc(NCc3cccnc3)ncn2)c1`, the AC50 is reported as 2.51 µM (active).
`CNC(=S)Nc1ccc(Nc2ccccc2)cc1` was tested, and the AC50 was “inactive”.
With `Cc1ncc(COP(=O)(O)O)c(C)c1O` the activity, negative = inhibition was -9.44% [at 11.4 µM] (inactive).
In the case of `Cc1ccc(C2C3=C(CCCC3=O)Nc3nc(SCC(=O)NCc4ccco4)[nH]c(=O)c32)cc1` (stereo not drawn), the AC50 is reported as 7.94 µM (active).
With `COc1ccc(CNc2cc(-c3cccc(NS(C)(=O)=O)c3)ncn2)c(OC)c1` the AC50 was 2.51 µM (active).
For `Nc1ccc2[nH]cc(CCC(=O)O)c2c1`, the activity, negative = inhibition was -1.6% [at 11.4 µM] (inactive).
With `Oc1c(CN2CCOCC2)cc(-c2ccccc2)cc1CN1CCOCC1` the AC50 was 15.8 µM (active).
With `COc1ccc2cc3cc(C(=O)NCc4ccc5c(c4)OCO5)oc3nc2c1` the AC50 was 0.708 µM (active).
With `Cc1ccc(C(=O)NC(=S)Nc2cccc3nsnc23)cc1` the AC50 was “inactive”.
With `O=S(=O)(c1ccccc1)N1CCC2(CCCN(Cc3ccncc3)C2)CC1` the AC50 was 3.98 µM (active).
In the case of `COc1ccccc1CNc1ncnc2ccc(-c3cccc(NS(C)(=O)=O)c3)cc12`, the AC50 is reported as 3.16 µM (active).
For `Cc1ccc(S(=O)(=O)CCc2nnc(NC(=O)COc3cccc(C)c3)s2)cc1`, the AC50 was 2.82 µM (active).
In the case of `CCN(CC)CCc1nc(-c2ccccc2)no1`, the AC50 is reported as “inactive”.
With `Cc1ccc(OCC(=O)Nn2cnc3ccccc32)cc1` the AC50 was 7.94 µM (active).
In the case of `O=c1cc(-c2ccccc2)oc2cc(O)c(O)c(O)c12`, the AC50 is reported as 31.6 µM (active).
For `CN(C)C(=O)Oc1cccc([N+](C)(C)C)c1`, the AC50 was “inactive”.
`COC(=O)/C(=C\C(=O)c1ccccc1)Nc1cccc(C(F)(F)F)c1` was tested, and the AC50 was “inactive”.
In the case of `C[C@H](N)CCCC(C)(C)O`, the AC50 is reported as “inactive”.
With `CC(C)Oc1ccc(/C(O)=C2/C(=O)C(=O)N(Cc3cccnc3)C2c2ccco2)cc1` (stereo not drawn) the AC50 was 14.1 µM (active).
In the case of `Cc1ccc2c(c1)-c1c(cnn1CC(=O)O)CO2`, the AC50 is reported as “inactive”.
`C/C(=N\Nc1ccc([N+](=O)[O-])cc1)c1cccc(N)c1` was tested, and the AC50 was 3.55 µM (active).
